G9a inh: qHTS Assay for Inhibitors of Histone Lysine Methyltransferase G9a | Histone-lysine N-methyltransferase EHMT2 (Homo sapiens), Q96KQ7 | G9a H3K9 monomethylation, AlphaScreen, 2 h | Potency, µM (doses to about 102 µM), for inactives: top-dose activity, negative = inhibition, most hits filed as inhibitors | hit rate 8.8% among 350,000; further: potency means the concentration at half of the fitted maximal effect; on the % scale 0 is the no-effect control and ±100 the full control effect; nearly all actives have a fitted effect of over 75% in size
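Readings reflect AlphaScreen signal from monomethyl-H3K9 antibody detection. HMT at 20 nM; substrate b-H3K9 500 nM; cofactor SAM 20 uM; 2 h RT reaction; compounds tested as titrations in qHTS with 15 min preincubation.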
JMJD2A Tudor inh: qHTS Assay for Inhibitors of JMJD2A-Tudor Domain. Potency, µM (titrated, usually from 114 µM), for the others: top-dose activity change, negative = inhibition, most hits filed as inhibitors. hit rate 4.4% among 390,000. AlphaScreen JMJD2A-Tudor / H3K4me3 peptide binding. AID 504339, 2011; further: potency means the concentration at half of the fitted maximal effect; on the % scale 0 is the no-effect control and ±100 the full control effect; nearly all actives have a fitted effect of over 50% in size
PI5P4Ka inh: qHTS for Inhibitors of phosphatidylinositol 5-phosphate 4-kinase (PI5P4K). Phosphatidylinositol 5-phosphate 4-kinase type-2 alpha (Homo sapiens), P48426. PI5P4Kalpha enzyme, ADP-Glo luminescence, 60 min; active compounds read low. max response, %. hit rate 1.2% among 330,000; active means max response of -50% or lower; inconclusive means between -30% and -50%; inactive means -30% or higher; further: value at the top dose of about 77 µM; on the % scale 0 is the no-effect control and ±100 the full control effect
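PI5P4Kalpha ADP-Glo assay; 5 microM ATP final; 60 min RT reaction; HEPES pH 7.4/EGTA/CHAPS, 5% DMSO; controls lacking substrate or enzyme; luminescent end-point.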
PLK1 PBD block: qHTS for Inhibitors of PLK1-PDB (polo-like kinase 1 - polo-box domain): Primary Screen | Serine/threonine-protein kinase PLK1 (Homo sapiens), P53350 | Plk1 PBD binding of FITC phosphopeptide, fluorescence polarization | Potency, µM, inactives show max response, negative = inhibition, actives largely listed as inhibitors | AID 720504, 2013 | hit rate 2.8% among 360,000; further: potency means the concentration at half of the fitted maximal effect; series mostly up to about 57 µM; on the % scale 0 is the no-effect control and ±100 the full control effect; nearly all actives have a fitted effect of over 65% in size
HP1b binding inh: HTS for Inhibitors of HP1-beta Chromodomain Interactions with Methylated Histone Tails; AlphaScreen HP1-beta / biotin-H3K9me3 peptide binding; Potency, µM (doses to about 114 µM), without a hit: at the highest dose activity change, negative = inhibition, hits mostly inhibitors; hit rate 0.56% among 390,000; further: potency means the concentration at half of the fitted maximal effect; nearly all actives have a fitted effect of over 70% in size
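AlphaScreen: HP1-beta (50 nM) preformed 30 min with biotin-H3(1-18)K9me3 peptide (50 nM) in PBS pH 7.4, 0.01% Tween-20. Compound added for 30 min at RT, then streptavidin donor/nickel chelate acceptor beads (10 ug/mL) for 30 min.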
BAZ2B block: qHTS Assay for Inhibitors of BAZ2B. hit rate 4.4% among 360,000. Potency, µM (highest dose often 114 µM), without a hit: top-dose activity change, negative = inhibition, most hits filed as inhibitors. AlphaScreen BAZ2B-H3K14Ac peptide displacement. Bromodomain adjacent to zinc finger domain protein 2B (Homo sapiens), Q9UIF8; further: potency means the concentration at half of the fitted maximal effect; on the % scale 0 is the no-effect control and ±100 the full control effect; nearly all actives have a fitted effect of over 60% in size
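Inhibition is scored as reduced AlphaScreen emission. The BAZ2B/b-H3(5-23)K14Ac complex (50 nM each) in PBS pH 7.4, 0.01% Tween-20 meets compound (up to 110 uM) for 30 min at RT before bead addition.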
* = called active by the depositor; ? = inconclusive; · = not tested or not shown; ! = repeats disagree; [ ] = remark or other dose. Shown are actives, neighbours in structure and some others; about 12% of the full set was active somewhere. Unless noted, the call rests on the fitted dose curve; in most records, active means well fitted curve in the direction sought with a large enough effect; inconclusive means small, poorly fitted or top-dose-only effect, or another doubt; inactive means no such curve, though single readings can be large; an effect the other way counts as inactive or inconclusive.

SMILES | G9a inh | JMJD2A Tudor inh | PI5P4Ka inh | PLK1 PBD block | HP1b binding inh | BAZ2B block
COc1ccccc1Nc1nc(-c2c(C)nc3ncccn23)cs1 | ? | -31% | 0 | -16% | ? | ?
O=C(N/N=C/c1ccc2c(c1)OCO2)c1ccc2c(c1)OCCO2 | 5%[59 µM] | -12% | 0 | 1% | 28% | 1%
CCCSc1ccc([C@H]2N[C@@](C)(C(=O)OC)[C@H]3C(=O)N(CC)C(=O)[C@@H]23)cc1 | · | -22% | -3 | -11% | 29% | ·
COc1ccc(/C=C2\N=C(C(C)(C)C)OC2=O)c(OC)c1 | -11%[59 µM] | -26% | 5 | 2% | 18%[57 µM] | -15%
CN(C)c1ccc(NC(=O)/C=C/c2c(Cl)cccc2Cl)cc1 | 1.8µM* | -34% | -1 | 3% | ? | ?
COCCNC(=O)CCC1CCN(Cc2cccc(-c3ccc(C)o3)c2)CC1 | 22µM* | -23% | 1 | -5% | 22% | -10%
COc1ccc(Cl)cc1NC(=O)CSc1nc(NS(=O)(=O)c2ccccc2)cc(=O)[nH]1 | 71µM* | ? | -17 | -16% | -18% | -28%
CC[n+]1c(/C=C2\C=C(C)CC(C)C2)sc2ccccc21 (stereo unspecified) | ? | 50µM* | -30 | ? | 3% | ?
CCCCCCCCCCCCCC[N+](C)(C)C | -1%[12.7 µM] | · | · | · | · | ·
Cc1cccc(NC(=O)c2ccc(Cl)c(S(=O)(=O)N3CCc4ccccc43)c2)n1 | -26%[12.7 µM] | -15% | -7 | -2% | 12% | 16%
Oc1c(Br)cc(Cl)cc1C=Nc1ccccc1Br | 4µM* | -21% | ? | ? | -6% | -36%
OCCNCCSc1nc(C2CCCCC2)n(-c2ccccc2Cl)n1 | ? | 0.89µM* | -3 | -12% | -11% | ?
O=C(CCCn1c(=S)[nH]c2ccsc2c1=O)Nc1ccc(F)cc1 | · | · | -16 | -20% | · | ·
Nc1nnc(-c2ccco2)s1 | 2%[2.33 µM] | -4% | · | -8% | 38% | 17%
c1ccc(C(c2ccccc2)N2CC[C@@]3(CCCNC3)C2)cc1 | -28%[12.7 µM] | · | · | · | · | ·
COCCCNc1oc(/C=C/c2cc(OC)c(OC)c(OC)c2)nc1C#N | -1%[59 µM] | 18% | · | · | 43% | 0%
COc1ccc(-c2nc(CS(=O)CC(=O)NCc3ccc(Cl)cc3)c(C)o2)cc1 (stereo unspecified) | 40µM* | -26% | 1 | -26% | 6% | -29%
C/C(=N\NC(=O)C(N)=O)c1cccc([N+](=O)[O-])c1 | ? | ? | -3 | -4% | 33% | ?
Cc1cccc(NC(=S)NC2CCCC2)n1 | -117% | -27% | -19 | -16% | 29% | ?
COc1cccc(NC(=S)/C(=C(\[O-])c2cc(C)n(-c3ccccc3F)c2C)[n+]2ccc(N(C)C)cc2)c1 | 35µM* | 25µM* | -17 | -24% | -18% | 40µM*
COc1ccccc1NC(=O)CSc1nnc(Cc2cccn2C)n1CCc1ccccc1 | ? | ? | · | 0% | -11% | 50µM*
Cc1cc(C)nc(NS(=O)(=O)c2ccc(NC(=S)NC(=O)c3cccnc3)cc2)n1 | 50µM* | -16% | 1 | -24% | -2% | -17%
CC1(C)c2ccccc2-c2nc3ccccc3cc2C1N1CCOCC1 (stereo unspecified) | · | -4% | 7 | -3% | 13% | ·
O=C(Oc1cccc(F)c1)c1ccc2c(=O)n3c(nc2c1)CCC3 | ? | -11% | -7 | -10% | 51% | -3%
Nc1ncc(S(=O)(=O)NCc2ccccc2F)cn1 | -4%[59 µM] | 1% | · | · | 22%[57 µM] | 0%
SMILES | G9a inh | JMJD2A Tudor inh | PI5P4Ka inh | PLK1 PBD block | HP1b binding inh | BAZ2B block
Cc1ccc(NC(=O)CSc2cn(CC(=O)N3CCCC3)c3ccccc23)cc1Cl | -19%[59 µM] | -15% | · | · | 37% | -30%
COc1cc(C2NC(=O)N(C)C3=C2C(=O)CCC3)cc(OC)c1OC (stereo unspecified) | -9% | -12% | · | -8% | 25% | 9%
N#Cc1cc2c([nH]c1=S)CCCCCC2 | ? | 3.2µM* | · | 27µM* | ? | -4%
CCCOc1ccc(N/C=C/C(=O)c2ccc(OC)c(OC)c2)cc1 | · | 28µM* | 8 | 21µM* | 14% | -10%
COc1ccc(N=Nc2[nH]c3ccc(C)cc3c2O)cc1 | 11µM* | 4% | -5 | 7% | 24% | ?
CCOc1ccc(S(=O)(=O)Nc2cccc(-c3ccc(N4CCCC4)nn3)c2)cc1 | ? | -23% | · | · | ? | -7%
CCOC(=O)c1c(NC(=O)CSc2nncs2)sc(C)c1-c1ccccc1 | ? | -24% | -15 | 1% | 28% | -25%
COc1ccc(CCNC(=O)COC(=O)COc2ccc(C#N)cc2)cc1 | -7% | 3% | 1 | 5% | 41% | -3%
CCOC(=O)c1ccc(-n2c(CCC(=O)O)ccc2-c2cccs2)cc1 | 22µM* | ? | -23 | 19µM* | ? | ?
Cc1cc(Cl)ccc1OCC(O)CNCCc1ccc(S(N)(=O)=O)cc1 (stereo unspecified) | 5% | -19% | -1 | -4% | 24% | 20%
Cc1c(C(=O)NCc2ccccc2)sc2nc3n(c(=O)c12)CCCCC3 | 10µM* | ? | · | · | 33% | ?
Cc1ccc(C)c(N2CCN(C(=O)c3cc4c(C)nc5ccccc5c4o3)CC2)c1 | ? | ? | 18 | 4% | -10%[57 µM] | ?
CCCC(=O)Nc1ccc(C2C(=O)c3ccccc3C2=O)cc1 | 79µM* | -24% | -9 | 5% | -16% | ?
N#Cc1c(/N=C/c2ccc(-c3ccccc3C(=O)O)o2)sc2c1CCCC2 | 32µM* | 79µM* | -14 | 38µM* | -33% | 45µM*
COc1cc(-c2nc3ccccn3c2N)ccc1O | 50µM* | -19% | 8 | -8% | 13% | -31%
OC(CNC1CCCC1)COc1ccccc1Br (stereo unspecified) | · | -14% | 2 | -12% | 31% | 8%
CCCCOc1ccc(C(=O)Nc2nnc3n2CCS3)cc1 | 60%[59 µM] | -14% | · | · | 18%[57 µM] | 4%
COc1ccc(S(=O)(=O)Nc2cccc(-c3ccc(N4CCCCCC4)nn3)c2)c(OC)c1 | 45µM* | -28% | -16 | ? | 14% | -14%
COc1ccc(N=C2NN=C(c3c(C)[nH]c4ccccc34)CS2)cc1 | 8.9µM* | ? | -15 | -19% | ? | 40µM*
Cc1ccc(N2CCN(C3=NC(=O)/C(=C\c4cn[nH]c4-c4ccccc4)S3)CC2)cc1 | -5%[59 µM] | 50µM* | -25 | 0% | -4% | -4%
COc1ccc(C2CC(=O)c3cc(-c4nc(-c5cccc([N+](=O)[O-])c5)cs4)c(=O)n(-c4ccccc4)c3C2)cc1 (stereo unspecified) | -7%[59 µM] | -12% | · | · | 14% | 0%

From PubChem BioAssay
